PubChem BioAssay AID504834 (National Center for Advancing Translational Sciences (NCATS), 2011)
The campaign covered roughly 320,000 compounds. About 22,000 (6.9%) were called active. Not shown: some 27% with an inconclusive outcome. What follows is part of a selection rich in actives, with near analogues and random picks from the rest. Values without a mark were called inactive. Calls come from the whole dose curve; as a rule, active = well fitted inhibition curve with a large enough effect; inconclusive = small, poorly fitted or top-dose-only effect, or another doubt; inactive = no such curve, though single readings can be large or run the other way.

experiment: Primary qHTS for delayed death inhibitors of the malarial parasite plastid, 96 hour incubation; settings: P. falciparum luciferase reporter growth; series mostly up to 28.7 µM; activity change, negative = inhibition: at the top concentration
How it was run: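 Two parasite generations (96 h, 37 C, 5% CO2) of compound exposure in infected erythrocytes (0.05% parasitemia, 2% hematocrit). Luciferase-reporter P. falciparum; decreased luminescence indicates inhibited growth, aimed at apicoplast-acting delayed death.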
% is set by controls: 0 for no effect and ±100 for the full control effect; potency is the fitted concentration of half-maximal effect.

| Structure (SMILES) | activity change, negative = inhibition | Potency |
| --- | --- | --- |
| O=C(c1cccs1)N1CCN(C(=O)N2CCOCC2)CC1 | -9.34% | – |
| CCOc1ccc(S(=O)(=O)NCCC(=O)NCC(C)(C)N2CCOCC2)cc1 | 20.6% | – |
| COC(=O)c1cc(S(=O)(=O)N2CCC(C(N)=O)CC2)oc1C | 5.4% | – |
| O=C1C(=O)N(CCCO)C(c2ccccc2)/C1=C(\O)c1ccc(Br)cc1 (configuration not stated) | 295% | – |
| COc1cccc(/C=C/C(=O)OCC(=O)N2CCN(c3ccccc3)CC2)c1 | -26.3% | – |
| O=C(NCc1ccccc1)C(c1ccccc1)N(C(=O)c1csnn1)c1ccc(F)cc1 (configuration not stated) | 7.01% | – |
| Cc1ccc(NS(=O)(=O)c2ccc3c(c2)NC(=O)CO3)cc1 | 42.8% | – |
| CC(=O)Nc1ccc(Nc2cc(C)nc(Nc3ccc(NC(C)=O)cc3)n2)cc1 | – | 2.94 µM (active) |
| Cc1cc(NC(=O)C(C)N2C(=O)c3ccccc3S2(=O)=O)no1 (configuration not stated) | 50.7% | – |
| Cc1cc(C)nc(N/N=C/c2ccncc2)n1 | -3.32% | – |
| Cc1cc(C)c(S(=O)(=O)Nc2c(C)n(C)n(-c3ccccc3)c2=O)cc1[N+](=O)[O-] | -2.69% | – |
| CCOc1ccc(NC(=O)CN(C)C(=O)CCSc2ccc(F)cc2)cc1OCC | -18.2% | – |
| CCc1ccc(OCC(O)CN2CCN(CCO)CC2)cc1 (configuration not stated) | 30.8% | – |
| CC(C)(O)C#Cc1ccc(CN2CCC(CO)(CCc3ccccc3)CC2)cc1 | 35.2% | – |
| O=C(O)c1ccc(NC(=O)c2cn(-c3ccccc3)nc2-c2ccc(Cl)cc2)cc1 | 47.7% | – |
| COC(=O)CC1=NN(c2nc(C)cc(C)n2)C(=O)C1 | -5.91% | – |
| NC(=O)C1CCN(CC(O)CSc2ccc(F)cc2)CC1 (configuration not stated) | 26.9% | – |
| CCOC(=O)c1cccc(NC(=O)C2CCN(c3ncnc4c3nc3n4CCCCC3)CC2)c1 | – | 10.4 µM (active) |
| Cc1ccc(C(=O)N2CCC(n3nccc3NC(=O)Nc3cccc(F)c3)CC2)cn1 | 0% | – |
| CC1CSc2nnc(CCc3ccccc3)n21 (configuration not stated) | -5.11% | – |
| Oc1ccccc1C1=NN(c2ccccc2)C(c2ccccc2)C1 (configuration not stated) | – | 1.65 µM (active) |
| C#CCOCCOCCOCCNc1nc(N2CCN(C(=O)[C@H](C(C)C)n3cc(CCO)nn3)CC2)nc(N2CCN(C(=O)[C@H](C(C)C)n3cc(CCO)nn3)CC2)n1 | -0.171% | – |
| CN(c1ccccc1)S(=O)(=O)c1ccc(C(=O)NCCc2ccccc2)cc1 | 4.97% | – |
| Cc1ccc(C(=O)OCC(=O)NCc2cc(C)c(O)c(C)c2)cc1S(=O)(=O)N1CCCCC1 | – | 14.7 µM (active) |
| COc1ccc(C(=O)OC(C)C(=O)NC2CCCC2)cc1S(=O)(=O)N1CCOCC1 (configuration not stated) | -6.55% | – |
| CC1CC(NC(=O)/C(C#N)=C/c2ccc[nH]2)CC(C)(C)C1 (configuration not stated) | – | 3.29 µM (active) |
| CCc1cccc(C)c1NC(=O)COC(=O)CNC(=O)c1cccs1 | 34.6% | – |
